# Screening results (PubChem BioAssay)
# An excerpt weighted towards active compounds, which were near 2% of everything screened.
# NOD2 RIPK2 PPI = NOD2-RIPK2 protein interaction inhibition | CHO BLA complementation NOD2-RIPK2, CCF4 ratio | inhibition, % at 4.98 µM | 0.38% of 360,000 active | AID 624267; in the data active means inhibition above about 21%;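 further: 0% = vehicle only and 100% = reference blocker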
# TLR9-MyD88 block = TLR9-MyD88 interaction inhibition | CHO BLA complementation TLR9-MyD88, CCF4 FRET ratio | 0.21% of 340,000 active | Q9NR96+Q99836 | AID 504734 | inhibition, % at 4.98 µM;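 active means inhibition above the mean over all tested compounds plus 3 SD, cut at about 21% in these data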;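 further: 0% = DMSO only wells and 100% = clavulanate BLA inhibitor control wells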
# TLR4-MyD88 BLA = TLR4-MyD88 interaction inhibition in cells | O00206+Q99836 | HeLa CL3-4 TLR4/MyD88 BLA complementation, FRET ratio | inhibition, % at 8.4 µM | 0.18% of 200,000 active; in the data active means inhibition above about 25%;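 further: 0% = vehicle and 100% = reference inhibitor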
# B2AR ag = activates human beta-2 adrenergic receptor causing internalization; 0.43% of 340,000 active; AID 504454; Am2.2-beta2AR cells, FAP receptor internalization, flow cytometry; response, % (test concentration not listed); P07550;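 active means response above a set limit, near 3 SD of response in nonfluorescent compounds, cut at about 42% in these data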
# ABHD5-PLIN5 inh = blocks binding of human ABHD5 to perilipin-5; Split G. princeps luciferase complementation, luminescence, 4 h; 0.78% of 360,000 active; AID 602281; inhibition, % at 4 µM;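 active means inhibition above the mean inhibition across every tested compound plus 3 SD, cut at about 22% in these data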;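 further: 0% = DMSO only wells and the 100% control is not disclosed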
# Target sequence (Q00G26 whole entry, looked up): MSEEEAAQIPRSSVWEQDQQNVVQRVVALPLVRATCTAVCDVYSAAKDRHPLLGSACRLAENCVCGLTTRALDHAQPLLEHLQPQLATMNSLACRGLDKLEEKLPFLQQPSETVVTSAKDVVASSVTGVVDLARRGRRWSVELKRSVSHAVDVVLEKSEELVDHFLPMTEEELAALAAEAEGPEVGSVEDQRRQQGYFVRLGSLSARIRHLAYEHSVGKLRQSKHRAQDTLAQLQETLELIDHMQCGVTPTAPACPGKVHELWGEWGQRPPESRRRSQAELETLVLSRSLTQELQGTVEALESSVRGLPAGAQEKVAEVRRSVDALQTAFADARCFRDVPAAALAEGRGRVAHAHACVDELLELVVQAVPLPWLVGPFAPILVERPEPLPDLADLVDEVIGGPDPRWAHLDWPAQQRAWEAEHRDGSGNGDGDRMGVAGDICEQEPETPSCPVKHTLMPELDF
# Target sequence (Q8WTS1 whole entry, looked up): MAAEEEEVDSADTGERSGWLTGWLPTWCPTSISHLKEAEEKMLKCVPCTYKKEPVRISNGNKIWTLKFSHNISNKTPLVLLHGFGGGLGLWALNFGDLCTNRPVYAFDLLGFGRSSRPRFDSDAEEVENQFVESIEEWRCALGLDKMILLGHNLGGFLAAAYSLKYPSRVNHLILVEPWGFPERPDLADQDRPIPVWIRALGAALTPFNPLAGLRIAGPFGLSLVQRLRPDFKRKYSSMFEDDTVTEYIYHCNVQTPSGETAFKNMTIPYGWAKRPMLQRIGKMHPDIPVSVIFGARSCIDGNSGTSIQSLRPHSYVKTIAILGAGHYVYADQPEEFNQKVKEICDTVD
# Exocytosis inh = lytic granule exocytosis inhibition. TALL-104 LAMP-1 surface exposure, flow cytometry; cells stimulated with thapsigargin and PMA. inhibition, % at 10 µM. 0.66% of 360,000 active;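 active means inhibition above about 55%, limit read from the data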
# TLR9-MyD88 conf = confirmation of human TLR9-MyD88 binding inhibitors; shares compounds with TLR9-MyD88 block; CHO TLR9/MyD88 BLA complementation, CCF4 FRET ratio; inhibition, % at 4.98 µM; 51% of 680 active;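 active means mean inhibition across three repeats above about 21% taken from the earlier screen, limit read from the data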;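 further: blue over green emission ratio reports constitutive TLR9 MyD88 association via BLA complementation; 0% = DMSO vehicle wells and 100% = clavulanate BLA inhibitor wells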
# BLA counter-1 = beta-lactamase reporter inhibition, counter-screen artifact | shares compounds with TLR9-MyD88 block | CHO-BLA cells, CCF4 FRET ratio, BLA reporter | inhibition, % at 4.98 µM | 7% of 680 active | AID 540251;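 active means mean inhibition above a 50% cutoff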;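 further: counterscreen of TLR9-MyD88 hits on CMV-driven BLA in CHO-K1 cells; 0% = DMSO alone and 100% = clavulanate blocking BLA; higher means less blue over green ratio so more BLA blockade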
# TLR9 CHO cytotox = counter-screen for TLR9-MyD88 inhibitors: cytotoxicity in CHO cells | shares compounds with TLR9-MyD88 block | luminescence | inhibition, % at 4.98 µM | 39% of 680 active; in the data active means inhibition above about 11%
# ABHD5 PLIN5 conf = confirmation of human ABHD5-PLIN5 interaction inhibitors | shares compounds with ABHD5-PLIN5 inh | biochemical ABHD5-PLIN5 interaction, luminescence | inhibition, % at 4 µM | 67% of 2,200 active | AID 651612; in the data active means inhibition above about 23%;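 further: 0% = DMSO vehicle wells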
# HNF4 split-luc = counter-screen for ABHD5-PLIN5 inhibitors: HNF4 split-luciferase; shares compounds with ABHD5-PLIN5 inh; HNF4 dimerization, luminescence, biochemical; inhibition, % at 4 µM; 77% of 2,200 active;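 active means mean inhibition across replicate wells exceeding the computed hit threshold, cut at about 13% in these data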;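 further: light from luciferase halves that rejoin when HNF4 fusion proteins dimerize; 0% = DMSO only wells and the 100% control is not given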
# NOD2 RIPK2 conf = confirmation of human NOD2-RIPK2 interaction inhibitors. inhibition, % at 4.98 µM. 70% of 1,200 active. AID 624370. CHO cells, NOD2-RIPK2 BLA complementation, CCF4 FRET. shares compounds with NOD2 RIPK2 PPI;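 active means mean inhibition across replicates above a set limit taken from the earlier primary screen, cut at about 21% in these data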;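 further: 0% = DMSO-only wells and the high end = clavulanate BLA-blocked wells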
# BLA counter-2 = NOD2-RIPK2 counterscreen BLA reporter activity | shares compounds with NOD2 RIPK2 PPI | CHO BLA reporter, CCF4 FRET ratio | inhibition, % at 4.98 µM | 57% of 1,200 active | AID 624371;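 active means mean inhibition above the low-control mean inhibition plus three low-control SD, cut at about 11% in these data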;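 further: 0% = DMSO only wells and 100% = clavulanate high control wells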
# Exocytosis CP01 = blocks lytic granule exocytosis; inhibition, % at 10 µM; TALL-104 cells, LAMP-1 externalization, flow cytometry; stimulated with PMA plus thapsigargin; shares compounds with Exocytosis inh; 11% of 1,500 active; AID 651954; in the data active means inhibition above about 60%;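 further: 0% = stimulated vehicle wells and 100% = unstimulated wells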
# Numbers without * were called inactive; . = no result given.
SMILES,NOD2 RIPK2 PPI,TLR9-MyD88 block,TLR4-MyD88 BLA,B2AR ag,ABHD5-PLIN5 inh,Exocytosis inh,TLR9-MyD88 conf,BLA counter-1,TLR9 CHO cytotox,NOD2 RIPK2 conf,BLA counter-2,others
O=C1CC(Sc2nnnn2-c2ccccc2)C(=O)N1c1cccc(Cl)c1 (configuration not stated),57*,22*,5,8,37*,99*,11,3,98*,58*,12*,ABHD5 PLIN5 conf=62*;HNF4 split-luc=104*;Exocytosis CP01=101*
CCCNC(=O)c1cc(C2CCCN(S(=O)(=O)c3cccs3)C2)on1 (configuration not stated),-8,.,.,.,3,-2,.,.,.,.,.,
CCCCNc1c(-c2ccc(OC)c(SC3CCCCC3)c2)nc2cnccn12,40*,21*,.,-11,-3,14,16,20,3,29*,42*,
COc1ccc(NC(=O)C(C2CC2)n2c(=O)c(-c3ccco3)nc3ccccc32)cc1 (configuration not stated),-9,.,.,.,-6,-10,.,.,.,.,.,
CCOc1ccccc1CNC(=O)c1ccc(Sc2ccc(Cl)cc2)c(NC(C)=O)c1,-6,-8,-5,5,-2,-3,.,.,.,.,.,
CC(C)(C)S(=O)N1Cc2cc(C(=O)NCC(F)(F)F)nc(-c3cccc(-c4cccc(F)c4)c3)c2[C@@H]1CCO (some centres not stated),-4,.,.,.,-8,0,.,.,.,.,.,
C=CCn1c(O)c(C2=c3ccccc3=NC2=O)c2ccccc21,77*,21*,.,-2,90*,62*,27*,-1,98*,80*,-1,ABHD5 PLIN5 conf=85*;HNF4 split-luc=107*
CCN(C)C1CN(Cc2cn(Cc3ccc(C(F)(F)F)cc3)nn2)S(=O)(=O)C1 (configuration not stated),-8,.,.,.,-4,-4,.,.,.,.,.,
COc1ccccc1CCC(=O)Nc1cccc(S(=O)(=O)N2CCOCC2)c1,-4,5,.,0,0,-5,.,.,.,.,.,
COc1cccc(CN2CCC2(C)C(=O)NCc2cccc(C(F)(F)F)c2)c1OC (configuration not stated),13,.,.,.,-1,-3,.,.,.,.,.,
Cc1ccccc1-n1sc2cc(F)ccc2c1=O,34*,36*,0,7,91*,71*,21*,3,100*,47*,19*,
O=c1oc2c(O)cccc2cc1-c1nc2ccccc2[nH]1,58*,54*,.,5,-7,25,45*,54*,9,73*,79*,
COCC(=O)N[C@H]1C=C[C@@H](CC(=O)OC)O[C@@H]1CO,3,.,.,.,-1,-6,.,.,.,.,.,
OCCCc1nc2n(n1)C(c1ccccc1)C=C(c1ccc(F)cc1)N2 (configuration not stated),51*,39*,5,-4,2,-1,21*,24,3,40*,45*,
CC(SC#N)C(=O)C12CC3CC(CC(C3)C1)C2 (configuration not stated),1,4,2,9,-6,-2,.,.,.,.,.,
O=C1C(SCCO)=C(SCCO)C(=O)c2ccccc21,84*,64*,.,-48,97*,97*,84*,17,99*,92*,34*,ABHD5 PLIN5 conf=104*;HNF4 split-luc=111*
CC(OC(=O)/C(C#N)=C/c1ccc(N(C)C)cc1)C(=O)NCc1ccco1 (configuration not stated),4,24*,.,2,4,-6,8,9,-4,.,.,
CC(C)CCSc1cc(NCCO)c([N+](=O)[O-])c2nonc12,3,-10,0,2,0,9,.,.,.,.,.,
CC(=O)Nc1ccc2c(=O)n(-c3ccccc3)sc2c1,31*,28*,.,.,79*,69*,25*,3,92*,40*,11*,ABHD5 PLIN5 conf=69*;HNF4 split-luc=117*;Exocytosis CP01=62*
CCOC(=O)C1(CCc2ccccc2)CCN(Cc2ccc(C(=O)OC)cc2)CC1,1,0,.,9,1,21,.,.,.,.,.,
CCOc1ccc2cc(/C=C/C(=O)c3ccco3)c(Cl)nc2c1,27*,29*,36*,-6,25*,2,8,4,3,5,10,ABHD5 PLIN5 conf=71*;HNF4 split-luc=56*
COC(=O)c1ccc(Cn2c(O)c(N=O)c3ccccc32)o1,2,26*,-3,13,2,0,8,7,3,.,.,
CC(C)CN(C(=O)CCNC(=O)c1ccc(Cl)cc1)C1CCS(=O)(=O)C1 (configuration not stated),1,5,.,9,2,0,.,.,.,.,.,
O=[N+]([O-])c1ccc(Nc2ccc3ccccc3c2)nc1,37*,24*,25,2,4,1,19,10,8,21*,25*,
C#CCOCCOCCOCCNc1nc(N2CCN(C(=O)Cn3cc(CCCN=C(N)N)nn3)CC2)nc(N2CCN(C(=O)[C@H]([C@@H](C)CC)n3cc(CCCCN)nn3)CC2)n1,-4,-13,.,3,-4,-8,.,.,.,.,.,
O=C(NCc1ccccc1)C(CCc1ccccc1)n1c(=O)c(-c2ccccc2)nc2ccccc21 (configuration not stated),29*,.,.,.,38*,36,.,.,.,6,1,ABHD5 PLIN5 conf=41*;HNF4 split-luc=28*
Cc1cc(C)cc(C(O)c2ncc(-c3cccc(F)c3)[nH]2)c1 (configuration not stated),-11,.,.,.,-1,-1,.,.,.,.,.,
CN(C)c1ccc(/C=C/c2nc3ccccc3c(=O)n2-c2ccc(C(=O)O)cc2)cc1,34*,40*,.,-101,-3,6,25*,27,1,60*,65*,
CCC(NC(=O)CSc1nnnn1C1CC1)c1ccc(Br)cc1 (configuration not stated),13,-7,.,-9,-3,-2,.,.,.,.,.,
O=C(Nc1cccc(-c2cccc(Cl)c2)c1)C1CCN(Cc2ccc(CO)o2)CC1,-1,0,.,17,27*,5,.,.,.,.,.,ABHD5 PLIN5 conf=10;HNF4 split-luc=-1
